# SUMO Mot1 rescue: yeast Mot1-301 growth rescue at high temperature, primary screen, SUMOylation pathway inhibitor project, S. cerevisiae, ATP luminescence, 38.5C | 320,000 tested, 1% active | S. cerevisiae Mot1-301 growth rescue; percent above DMSO median, 100 means doubled | growth rescue, % at 18.8 µM;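 active means every valid replicate shows activation above 250% relative to neutral control wells; inactive means the rest, any valid replicate at or below 250%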;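 further: OY570 slx delta 5 strain wells were the positive control but not used for scaling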
# TIM10 inh: growth inhibitors of isogenic TIM10 control yeast, primary screen, counter-screen for tim10-1 yeast inhibitor project, luminescence, uHTS; AID 463195, 2010; 330,000 tested, 1.4% active; S. cerevisiae TIM10 strain growth, BacTiter-Glo luminescence, 24 h; inhibition, % at 10 µM;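 active means inhibition of 40% or more at the single tested concentration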;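 further: wild-type TIM10 isogenic control strain grown at permissive 25 °C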
# tim10-1 inh: growth inhibitors of tim10-1 mutant yeast, primary screen, luminescence, uHTS; S. cerevisiae tim10-1 ts strain growth, BacTiter-Glo, 24 h; inhibition, % at 20 µM; 330,000 tested, 2.2% active;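 active means inhibition of at least 40%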;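 further: mutant grown at 25 °C; 0% = DMSO wells with yeast and 100% = wells holding no yeast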
# tim23-1 inh: growth inhibitors of tim23-1 mutant yeast, primary screen, luminescence, uHTS; S. cerevisiae tim23-1 growth, BacTiter-Glo luminescence, 24 h; inhibition, % at 20 µM; 330,000 tested, 1.3% active; AID 463212, 2010;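 active means growth inhibition of the mutant yeast at or above 50%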;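 further: temperature-sensitive mutant grown at 25 °C; plate controls were DMSO-treated mutant yeast for no effect and medium wells lacking yeast for full effect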
# PfHsp90 set2: growth inhibition of PfHsp90-expressing yeast, primary screen, antimalarial PfHsp90 inhibitor project, S. cerevisiae, BacTiter-Glo luminescence, single point, set 2; BacTiter-Glo ATP, 48 h; yeast lacking PDR1 and PDR3 efflux regulators; inhibition, % at 9.4 µM; 310,000 tested, 0.32% active; AID 504621, 2011;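 active means every replicate shows inhibition above about 80%, whatever the replicate mean, limit read from the data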;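 further: 0% = DMSO neutral controls and 100% = 20 µM radicicol positive controls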
# tim10-1 conf: growth inhibitors of tim10-1 mutant yeast, confirmation, single concentration, luminescence, S. cerevisiae | shares compounds with tim10-1 inh | S. cerevisiae tim10-1 ts strain growth, BacTiter-Glo, 24 h | 7,400 tested, 56% active | inhibition, % at 20 µM;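 active means inhibition of yeast growth at or above a set limit in either of two repeat tests at 20 µM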;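 further: tim10-1 mutant grown at permissive 25 °C to find synthetic lethal compounds; 0% = DMSO yeast wells and 100% = medium wells without yeast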
# TIM10 conf: growth inhibitors of wild-type TIM10 yeast, confirmation, counter-screen for tim10-1 synthetic lethality project, single concentration, luminescence, S. cerevisiae | 4,600 tested, 63% active | shares compounds with TIM10 inh | S. cerevisiae tim10 strain growth, BacTiter-Glo luminescence, 24 h | inhibition, % at 10 µM;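 active means inhibition of yeast growth at or above a set limit in either of two replicates at 10 µM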;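 further: this counterscreen used the strain with wild-type TIM10; 0% = yeast with DMSO and 100% = medium wells lacking yeast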
# tim23-1 conf: tim23-1 mutant yeast growth inhibitors, confirmation, luminescence, single concentration; shares compounds with tim23-1 inh; S. cerevisiae tim23-1 growth, BacTiter-Glo luminescence, 24 h; inhibition, % at 20 µM; 4,400 tested, 83% active; AID 463218, 2010;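 active means inhibition above about 39% in either of two replicate wells at 20 µM, limit read from the data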;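 further: temperature-sensitive tim23-1 mutant grown at 25 °C; 0% = DMSO wells with yeast and 100% = medium wells without yeast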
# Active calls of the source: *; x = not tested or not shown; + = active, no number. In the library only some 4.4% were active in any assay of this set; here they are far more common.
SMILES,SUMO Mot1 rescue,TIM10 inh,tim10-1 inh,tim23-1 inh,PfHsp90 set2,tim10-1 conf,tim23-1 conf,others
Cc1ccnc(N2C(=O)c3cccc4c([N+](=O)[O-])ccc(c34)C2=O)c1,-13,90*,90*,74*,-38,90*,78*,TIM10 conf=97*
CC(C)C(NS(=O)(=O)c1ccccc1)C(=O)N1CCCC1 (centres undefined),-1,-7,-1,-2,-12,x,x,
COc1ccc(NC2CCCN(C(=O)Cn3ccc(C)n3)C2)cc1OC (centres undefined),350,-6,-1,-3,11,x,x,
Cc1cccc(NC(=S)NNC(=O)c2cccc([N+](=O)[O-])c2)c1,-5,16,10,10,5,x,x,
O=C(NC(=S)Nc1ccc(N2CCCCC2)cc1)c1cccs1,-4,55*,44*,51*,-11,14,50*,TIM10 conf=27
COc1ccc(-c2nc3ccc(C)cc3c(=O)o2)cc1OC,18,8,13,10,6,x,x,
CC(=O)Nc1ccc(S(=O)(=O)NCCOc2ccc(Cl)cc2C)cc1,-4,13,7,15,6,x,x,
O=c1c2ccccc2c(C=NC2CCS(=O)(=O)C2)c(O)n1-c1ccccc1 (centres undefined),-1,-8,18,-9,x,x,x,
COc1cccc(/C=C2\SC(=S)N(CCCC(=O)N(CCO)c3ccccc3)C2=O)c1,-10,24,44*,50*,-27,30,54*,
CCCOc1ccccc1/C=C(\C#N)C(=O)Nc1cccc(C)n1,-12,37,49*,56*,-12,45*,57*,
COCCN(C(=O)CSc1nnc(-c2ccccc2OC)o1)c1c(N)n(CC(C)C)c(=O)[nH]c1=O,10,0,-12,4,20,x,x,
COc1cccc(N2CCN(C(=O)c3ccc(-c4ccccc4)cc3)CC2)c1,290,12,26,14,-2,x,x,
COc1ccc(N(CC(=O)Nc2ccc(C)cc2)S(=O)(=O)c2c(C)noc2C)cc1,37,-2,15,19,-10,x,x,
COc1ccc(CN(C)CC(=O)Nc2ccc(Cl)cc2F)c(OC)c1,-15,-4,7,10,x,x,x,
O=C(/C=C/c1ccc(F)cc1)c1cc(Br)ccc1O,267,53*,45*,50*,1,71*,22,TIM10 conf=70*
CN(Cc1ccccc1)C(=O)c1ccc(NC(=O)Cc2ccc(NC(=O)C3CCCN(C(=O)CCc4ccccc4)C3)cc2)cc1 (centres undefined),x,x,x,x,-22,x,x,
C#CCN(Cc1ccco1)C(=O)c1ccc(OC2CCN(Cc3ccccn3)CC2)cc1,151,3,-5,-5,-20,x,x,
COc1ccc(/C(N)=N/OC(=O)c2cccc([N+](=O)[O-])c2C)cc1,20,83*,65*,72*,-18,53*,60*,TIM10 conf=78*
COC(=O)[C@@]1(Cc2ccc(OC)cc2)[C@@H]2C(=CC(=O)[C@H]2CC(=O)C(=O)N(C)C)CN1C(=O)c1ccccc1,9,0,22,-10,x,x,x,
CC1(C)CC(=O)c2cnc(N3CCc4ccccc4C3)nc2C1,-9,16,55*,71*,-17,53*,52*,
O=C1NN=C(c2ccccc2)CC1c1c[nH]c2ccccc12 (centres undefined),-2,17,16,14,6,x,x,
CCOC(=O)C(=Cc1ccc(F)cc1)C(=O)OCC,38,43*,53*,55*,x,46*,60*,TIM10 conf=48*
Cn1c(/C=C/c2cccc(Br)c2)nc2ccccc2c1=O,5,22,57*,63*,-11,55*,59*,
Cc1c(C(c2cccc([N+](=O)[O-])c2O)c2c(C)n(C)n(-c3ccccc3)c2=O)c(=O)n(-c2ccccc2)n1C,6,14,6,-1,x,x,x,
O=C(CCNC(=O)C1CCN(S(=O)(=O)c2ccccc2)CC1)NCc1ccc(Cl)c(Cl)c1,4,-4,-7,2,-27,x,x,
SMILES,SUMO Mot1 rescue,TIM10 inh,tim10-1 inh,tim23-1 inh,PfHsp90 set2,tim10-1 conf,tim23-1 conf,others
CCc1ccccc1N(C(C)=O)c1nc(CN=C=S)cs1,-7,8,11,27,10,x,x,
N#C/C(=C/c1ccc(N2CCCCCC2)o1)c1ccc(F)cc1,10,42*,62*,60*,64,18,69*,TIM10 conf=58*
CCc1ccccc1-n1nnnc1-c1cnccc1C(F)(F)F,8,17,27,29,-13,x,x,
CC1=CC(C)(C)N2C(=O)C(=O)c3cc(OC(=O)c4ccco4)cc1c32,404,34,51*,68*,15,36*,1,
CCN1/C(=C/C=C/c2oc3ccc4ccccc4c3[n+]2CC)Oc2ccc3ccccc3c21,30,62*,54*,69*,x,56*,64*,TIM10 conf=68*
CCN(CC)CCCNC(=O)c1nn2c(C(F)(F)F)cc(-c3ccccc3)nc2c1Cl,14,10,5,-5,17,x,x,
O=C(NNc1nc2ccc(Cl)cc2s1)c1cc(-c2cccs2)nc2ccccc12,-8,19,50*,52*,103*,35*,54*,
CCc1c(C)nc(Nc2nc(C)c3ccc(OC)cc3n2)[nH]c1=O,-9,31,31,42,6,x,x,
COc1ccc(/C(N)=N/OC(=O)c2cccc([N+](=O)[O-])c2)cc1,-4,32,42*,66*,-41,54*,74*,
O=C1CCCCC1C(Nc1ccc(Br)cc1)c1ccccc1 (centres undefined),36,29,41*,53*,-13,32*,48*,
O=C(/C(=C\c1ccccc1)c1nc2ccccc2[nH]1)c1ccc(Cl)cc1,+,40,43*,51*,104*,34*,62*,
COc1cc(/C=C/C(=O)c2ccc(Cl)s2)cc(OC)c1O,-27,43*,62*,67*,-129,59*,53*,TIM10 conf=44*
N/C(=N\OC(=O)C(c1ccccc1)c1ccccc1)c1ccncc1,-7,2,3,17,6,x,x,
COc1cccc(F)c1C(C[N+](=O)[O-])c1c(N)n(C)c(=O)n(C)c1=O (centres undefined),4,46*,54*,82*,103*,60*,82*,TIM10 conf=52*
Cc1ccc(/C(N)=N/OC(=O)N2c3ccccc3Sc3ccccc32)cc1,-41,86*,63*,68*,4,50*,46*,TIM10 conf=80*
Cc1ccc(Nc2nc(=O)c3cccnc3s2)c(Br)c1,31,31,47*,51*,17,36*,50*,
NNC(=O)C(Cc1cnc[nH]1)NC(=O)OCc1ccccc1 (centres undefined),105,-4,3,-2,0,x,x,
Cc1ccc(N2CC(C)Cn3c2nc2c3c(=O)[nH]c(=O)n2C)cc1C (centres undefined),7,10,28,7,11,x,x,
